This is a sample that favours compounds with a hit; in the whole collection about 21% have one here.
Pf growth 96h – P. falciparum growth inhibition at 96 hours | Potency, µM (titrated, usually from 28.7 µM), for inactives: at the top dose activity change, negative = inhibition, hits mostly inhibitors | 6.9% of 320,000 active | P. falciparum luciferase reporter growth, 96 h | AID 504834; also: potency is read from the fitted curve at half-maximal effect; % is scaled to controls: 0 for no effect and ±100 for the full control effect
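P. falciparum expressing integrated firefly luciferase grown in erythrocytes (2% hematocrit, 0.05% parasitemia final) with compounds for 96 hours at 37 C, 5% CO2. Growth inhibition read as loss of luminescence after adding luciferase detection reagent.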
NS1 inh – inhibitors of influenza NS1 protein function. 0.4% of 270,000 active. Potency, µM (titrated, usually from 46.1 µM), for inactives: at the top dose activity, positive = more growth; calls by dose curve; also: potency is read from the fitted curve at half-maximal effect; actives are rising curves; nearly all actives have a fitted effect of over 50% in size
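OD600 was taken as the measure of yeast growth restored by compound in an NS1-expressing S. cerevisiae strain. Cells had been washed out of glucose medium and diluted 1:100 into galactose -URA medium, pH 6.0.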
Pf growth 48h – inhibits P. falciparum growth in the first generation, 48 h. P. falciparum luciferase growth in erythrocytes, 48 h. Potency, µM (titrated, usually from 28.7 µM), for the others: top-dose activity change, negative = inhibition, actives largely listed as inhibitors. 5.9% of 310,000 active. AID 504832; also: potency is read from the fitted curve at half-maximal effect; % is scaled to controls: 0 for no effect and ±100 for the full control effect
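Here the parasites carry a stable luciferase gene and grow inside erythrocytes in Albumax-based RPMI medium with compound for one erythrocytic cycle. Activity is scored as loss of luminescent signal.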
Shiga toxin inh – blocks Shiga toxin action in Vero cells. inhibition, % at 38.7 µM. 9.2% of 290,000 active. Vero cells, Shiga toxin protein synthesis inhibition reporter. AID 2315; in the data active = inhibition mostly above about 28%, no sharp cut-off; inactive = mostly below about 43%; also: 0% is about no effect
SARS PLpro yeast – blocks SARS-CoV papain-like protease in a yeast assay; AID 485353; Potency, µM (highest dose often 32.9 µM), inactives show at the top dose activity, positive = growth rescue, hits mostly activators; S. cerevisiae expressing SARS-CoV PLpro, growth rescue; 0.19% of 330,000 active; calls by dose curve; also: potency is read from the fitted curve at half-maximal effect; 0% is about no effect; nearly all actives have a fitted effect of over 55% in size
CHX counter – counter-screen hit for Shiga toxin inhibitors, cycloheximide | cell reporter, cycloheximide protein synthesis inhibition counterscreen | max response, % | 12% of 300,000 active | AID 2314; in the data active = max response mostly above about 13%, no sharp cut-off; inactive = mostly below about 14%; also: read at 38.3 µM for the half of the compounds with a filed dose; 0% is about no effect
* marks the source's active call; other numbers are inactive results; u = inconclusive; x = no result shown; [ ] = dose if it differs, or a comment. Unless noted, calls follow the shape of the dose curve; as a rule, active = well fitted inhibition curve with a large enough effect; inconclusive = small, poorly fitted or top-dose-only effect, or another doubt; inactive = no such curve, though single readings can be large or run the other way.

SMILES | Pf growth 96h | NS1 inh | Pf growth 48h | Shiga toxin inh | SARS PLpro yeast | CHX counter
CCOc1ccc(C(=O)Nc2cc(-c3nc4ccccc4[nH]3)ccc2Cl)cc1[N+](=O)[O-] | 25% | -36% | u | -4 | -56% | 27*
CCC(C)(C)c1nnc(NC(=O)c2ccc([N+](=O)[O-])cc2)s1 | -24% | -3% | x | -1 | 18% | -2
COC(=O)[C@]12OC[C@]34C([C@@H](O)[C@@H]1O)[C@]1(C)CC(=O)C(O)=C(C)[C@@H]1C[C@H]3OC(=O)[C@H](O)[C@@H]24 (stereo partly drawn) | 1µM* | 4% | 1µM* | -12 | -4% | -12
COC(=O)c1cn[nH]c1NC(=S)Nc1ccccc1C | 132% | -8% | 129% | 92* | -2% | 45*
CC(C)CNC(=O)CC(=O)N/N=C/c1ccc(F)cc1 | u | -5% | 3% | 7 | -38% | -3
O=C(Cn1ccc([N+](=O)[O-])n1)Nc1ccccn1 | 0% | 1% | 71% | 15 | 0% | 1
Nc1ccc(Cc2ccc(N)c(O)c2)cc1O | u | x | 171% | 43* | -4% | 23
Cn1c(NC(=O)c2ccc(Cl)cc2Cl)cc(=O)n(C)c1=O | u | -2% | x | 18 | 1% | -5
COc1ccccc1NS(=O)(=O)c1cccc(C(=O)NCC(c2ccc(F)cc2)N2CCOCC2)c1 (stereo not drawn) | u | x | u | x | -4% | x
N/C(=N\OC(=O)Cc1ccccc1[N+](=O)[O-])c1ccccn1 | u | -1% | 52% | 139* | 0% | 49*
Cc1ccc(Oc2cc(-n3nc(C)cc3C)ncn2)cc1 | 72% | -13% | 40% | 59* | -9% | 17*
COc1ccc(C)cc1NC(=O)CN1CCN(C/C=C/c2ccccc2)CC1 | x | -4% | u | -18 | -20% | 0
CCOC(=O)C1=C(CC)Nc2ccccc2N=C1NC(=O)c1ccc(S(=O)(=O)N2CCOCC2)cc1 | 15µM* | x | u | -6 | 0% | -3
C/C(=N/NC(=O)c1ccc2c(c1)OCO2)c1ccc(NC(=O)C(F)(F)F)cc1 | 90% | 7% | 116% | 36* | -4% | 41*
O=C(OCCN1C(=O)c2ccccc2C1=O)c1ccc(S(=O)(=O)N2CCCCCC2)cc1 | 3%[5.75 µM] | -2% | -11% | -7 | 1% | -2
CCCC(=O)N/C(N)=N/c1nc2ccccc2o1 | 421% | -5% | 273% | 87* | -3% | 51*
O=C(C1=C[C@@H](c2coc3ccccc3c2=O)C[C@@H](OCCCCO)O1)N1CCN(Cc2ccc3c(c2)OCO3)CC1 | 3.3µM* | -12% | u | -8 | -1% | -2
COC(=O)N/N=C(\C)c1cccs1 | 11% | 5% | 0% | 17 | 1% | 11*
S=C(N=Nc1ccccc1)NNc1ccccc1 | 44% | -40% | 136% | 122* | 2% | 54*
O=C(Cc1ccccc1[N+](=O)[O-])NCc1ccc2c(c1)OCO2 | 93% | 9% | 114% | 69* | 1% | 58*
CC(C)(C)n1nnnc1C(c1cccnc1)N1CCN(c2ccccc2)CC1 (stereo not drawn) | -17% | -76% | u | -9 | -23% | -1
CN(Cc1ccccc1Cl)C(=O)C1CCC(=O)N(C2CCCCCC2)C1 (stereo not drawn) | 8% | -19% | u | 18 | 1% | 14*
CC(C)(C)c1nnc(NC(=S)Nc2ccccc2)s1 | 36% | -5% | -3% | 115* | 0% | 37*
Cc1cccc(NC(=O)c2cnn3ccccc23)c1C | 135% | 4% | 107% | 78* | 1% | 50*
Cc1cc(C)c2cc(CN(CC3CCCO3)C(=S)NCc3ccco3)c(=O)[nH]c2c1 (stereo not drawn) | u | 6% | u | -11 | 1% | -4
SMILES | Pf growth 96h | NS1 inh | Pf growth 48h | Shiga toxin inh | SARS PLpro yeast | CHX counter
O=C(O)c1cc(N=Nc2c(O)ccc3ccccc23)cc(C(=O)O)c1 | u | 5% | u | -1 | 0% | 8
COc1cc(/C=N/OCC(=O)Nc2ccc(OC(F)F)cc2)ccc1OCc1ccccc1 | 19% | 4% | 25% | 22 | -4% | 45*
Cc1ccc(-c2c[n+]3c(n2-c2ccccc2)CCC3)cc1 | 0.15µM* | 2% | 1.5µM* | -9 | 0% | 1
Cc1noc(C)c1COc1cccc(C(=O)Nc2ccccc2N2CCOCC2)c1 | 13µM* | 11% | u | 12 | 6% | -2
Cc1ccc(N(C(=O)CNC(=O)c2ccco2)C(C(=O)NC2CCCC2)c2ccncc2)cc1F (stereo not drawn) | -1% | -11% | 9% | -6 | -6% | -2
CCCC(C(=O)NCc1ccco1)N(C(=O)CNS(=O)(=O)c1ccc(Cl)cc1)C1CCCC1 (stereo not drawn) | 14% | -14% | 12µM* | 9 | 0% | 1
COc1ccc(Cc2nc3ccc(C(=O)NC(C)Cc4ncccc4C)cc3o2)cc1OC (stereo not drawn) | 52% | -22% | u | 39 | -1% | 30*
Cc1ccc(C)c(OCCCN2CCNCC2)c1 | u | 7% | 26% | -3 | -4% | -4
C=CCC(CC)C(=O)NC(=O)N1CCCc2ccccc21 (stereo not drawn) | -6% | 6% | 0% | 30* | 2% | 7
Cc1cc(N)ccc1NC(=O)CN1CCOCC1 | 2% | -7% | 10% | -6 | -1% | -4
O=C(CCNS(=O)(=O)c1ccc(Cl)cc1)N1CCCCCC1 | 12µM* | 9% | 8% | -11 | -4% | -3
CCC(=O)c1ccc(OCC(=O)Nc2cccc(S(=O)(=O)N(C)c3ccccc3)c2)cc1 | -5% | x | u | x | 1% | x
COc1cc2c(c(OC)c1OC)-c1ccc(NC(=O)c3ccccc3)c(=O)cc1[C@@H](NC(C)=O)CC2 | u | 5% | 9.3µM* | -17 | -4% | 1
Cc1c(NC(=O)c2cc(-n3cnnc3)ccc2Cl)cccc1-c1nc2ccccc2o1 | u | -2%[9.22 µM] | -5% | 26 | 21% | 18*
COCCn1c(-c2ccc(F)cc2)nc2cccnc21 | 0% | 4% | -5% | -3 | 6% | -1
COc1cc(NS(=O)(=O)c2ccc(C)cc2C)cc(OC)c1OC | 3.3µM* | 0% | 6.6µM* | -12 | 13% | 3
CCOc1ccc2nc(NC(=O)CSCC(=O)Nc3cc(C)on3)sc2c1 | 130% | x | 95% | x | -2% | x
C[C@H](NC(=O)Cc1cc(F)cc(F)c1)C(=O)N[C@@H](C(=O)OC(C)(C)C)c1ccccc1 | x | x | x | -35 | x | -6
CCOc1ccccc1NC(=O)c1cc(CC(C)C)oc1C | -10% | -16% | 10µM* | 9 | -17% | 2
CCCNC(=O)CN(c1cccc(F)c1)S(C)(=O)=O | -18% | -6% | -5% | -5 | 7% | -2

Screens from PubChem.
